Source: PubChem BioAssay (NCATS)
Inconclusive results are not listed. A number with no mark means an inactive call. Calls come from the whole dose curve; as a rule, active = well fitted inhibition curve with a large enough effect; inconclusive = small, poorly fitted or top-dose-only effect; inactive = flat fitted curve, though single readings scatter.

assay: qHTS to identify inhibitors of the type 1 interferon - major histocompatibility complex class I in skeletal muscle: primary screen against the NCATS Pharmaceutical Collection (AID 1347407); conditions: human skeletal muscle cells, IFN-b-induced MHC-I HiBiT luminescence, 24 h; series mostly up to 45.9 µM; activity change, negative = inhibition: at the top concentration;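 note: luminescence of HiBiT knocked into endogenous HLA-B as interferon-induced MHC class I level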
In short: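 Cells were seeded with 4 ng/ml IFN-beta, incubated 1 h, then dosed with compounds over eight 1:5 steps up to 46 uM final. After 24 h at 37 C, HiBiT lytic reagent was added and luminescence read after 10 min lysis in the dark.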
% is set by controls: 0 for no effect and ±100 for the full control effect.

Row | Compound | activity change, negative = inhibition
1 | FC(F)(F)C(Cl)Br (configuration not stated) | 4.47%
2 | Nc1ncnc(Nc2ccccc2)n1 | 5.93%
3 | CCOc1cc(NC(C)=O)ccc1C(=O)OC | -1.29%
4 | CCCCCOC(=O)Nc1nc(=O)n([C@@H]2O[C@H](C)[C@@H](O)[C@H]2O)cc1F | -0.251%
5 | CN1CCCN=C1COC(=O)C(O)(c1ccccc1)C1CCCCC1 (configuration not stated) | 4.32%
6 | Cc1cc(C)nc(NS(=O)(=O)c2ccc(N)cc2)n1 | 2.93%
7 | CC(C)=CCC/C(C)=C/CO | -2.15%
8 | COc1cc(C(=O)NCCCCCC(=O)O)cc(OC)c1OC | 10.8%
9 | CC(=O)OCC(COC(C)=O)OC(C)=O | 3.11%
10 | O=C(O)Cc1cn(-c2ccccc2)nc1-c1ccc(Cl)cc1 | -2.91%
11 | Cc1cc(=O)[nH]c(=S)[nH]1 | 0.517%
12 | CC(=O)Nc1ccc(C(=O)O)cc1 | -5.96%
13 | Cn1cc(C(=O)[C@@H]2CCc3nc[nH]c3C2)c2ccccc21 | -6.93%
14 | O=C(O)CCCc1ccccc1 | 2.2%
15 | COc1ccc(Cc2cnc(N)nc2N)cc1OC | 6.49%
16 | Cc1c(NC(C)C)c(=O)n(-c2ccccc2)n1C | -5.27%
17 | O=C(O)/C=C/c1ccc(Cn2ccnc2)cc1 | -0.517%
18 | CCCCCCCC(=O)OCC(COC(=O)CCCCCCC)OC(=O)CCCCCCC | 3.93%
19 | CC(=O)N(CC(O)CO)c1c(I)c(C(=O)NCC(O)CO)c(I)c(C(=O)NCC(O)CO)c1I (configuration not stated) | -0.362%

Row | Compound | activity change, negative = inhibition
20 | Cc1ccc(S(=O)(=O)NC(=O)NC2CCCCC2)cc1 | -10.5%
21 | NC(=O)NS(=O)(=O)c1ccc(N)cc1 | 11.9%
22 | CC(=O)[C@@]1(O)CC[C@H]2[C@@H]3C[C@H](C)C4=CC(=O)C=C[C@]4(C)[C@@]3(F)[C@@H](O)C[C@@]21C | -30.3%
23 | CC[N+](C)(CC)CCOC(=O)C1c2ccccc2Oc2ccccc21 | -10.1%
24 | CC(C(=O)O)c1ccc2c(c1)Cc1cccnc1O2 (configuration not stated) | -1.37%
25 | Nc1ncnc2c1ncn2[C@@H]1O[C@H](COP(=O)(O)O)[C@@H](O)[C@H]1O | 17.1%
26 | O=C(c1ccccc1)C(O)c1ccccc1 (configuration not stated) | 2.5%
27 | COc1cc(O)cc(O)c1 | -3.64%
28 | CC(C)C[C@@H](N)C(=O)O | 18.1% [at 19 µM]
29 | CC(N)CCCC(C)(C)O (configuration not stated) | -5.32%
30 | CC1(c2ccccc2)OC(C(=O)O)=CC1=O (configuration not stated) | -1.89%
31 | CC(=O)N(CC(O)CN(C(C)=O)c1c(I)c(C(=O)NCC(O)CO)c(I)c(C(=O)NCC(O)CO)c1I)c1c(I)c(C(=O)NCC(O)CO)c(I)c(C(=O)NCC(O)CO)c1I (configuration not stated) | -8.54%
32 | CC(C)CCCC(C)CCCC(C)CCCCC(C)CCCC(C)CCCC(C)C (configuration not stated) | -0.118%
33 | CCCCCC(C)N (configuration not stated) | -4.31%
34 | Cc1ccc(S(=O)(=O)NC(=O)NC2CCCCCCC2)cc1 | -20.7%
35 | NS(=O)(=O)c1cc(-c2nn[nH]n2)c(NCc2cccs2)cc1Cl | -18.9%
36 | Nc1ccncc1N | -2.86%
37 | CN[C@@H]1[C@@H](O)[C@@H](O[C@@H]2[C@H](O)[C@H](O[C@H]3OC(CN)=CC[C@H]3N)[C@@H](N)C[C@H]2N)OCC1(C)O (some centres not stated) | -10.6%
